Laboratory results taken from article PMC4336329 (PLoS ONE, 2015).
Hit rate of the full screen: of about 310,000 compounds, about 14,000 (4.5%) showed an effect of 50% or more. Effects have a minus sign here. The entries come from a sample that favours strong results as a whole.

These molecules were tested against human ether-à-go-go-related gene (hERG) potassium channel (human, UniProt Q12809) (assay: primary screen, population patch clamp on CHO cells stably expressing hERG; higher = less effect of the substance).
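Note: peak tail current of the secondary pulse compared with the same well before compound.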

Chain of human ether-à-go-go-related gene (hERG) potassium channel (Q12809 whole entry, looked up): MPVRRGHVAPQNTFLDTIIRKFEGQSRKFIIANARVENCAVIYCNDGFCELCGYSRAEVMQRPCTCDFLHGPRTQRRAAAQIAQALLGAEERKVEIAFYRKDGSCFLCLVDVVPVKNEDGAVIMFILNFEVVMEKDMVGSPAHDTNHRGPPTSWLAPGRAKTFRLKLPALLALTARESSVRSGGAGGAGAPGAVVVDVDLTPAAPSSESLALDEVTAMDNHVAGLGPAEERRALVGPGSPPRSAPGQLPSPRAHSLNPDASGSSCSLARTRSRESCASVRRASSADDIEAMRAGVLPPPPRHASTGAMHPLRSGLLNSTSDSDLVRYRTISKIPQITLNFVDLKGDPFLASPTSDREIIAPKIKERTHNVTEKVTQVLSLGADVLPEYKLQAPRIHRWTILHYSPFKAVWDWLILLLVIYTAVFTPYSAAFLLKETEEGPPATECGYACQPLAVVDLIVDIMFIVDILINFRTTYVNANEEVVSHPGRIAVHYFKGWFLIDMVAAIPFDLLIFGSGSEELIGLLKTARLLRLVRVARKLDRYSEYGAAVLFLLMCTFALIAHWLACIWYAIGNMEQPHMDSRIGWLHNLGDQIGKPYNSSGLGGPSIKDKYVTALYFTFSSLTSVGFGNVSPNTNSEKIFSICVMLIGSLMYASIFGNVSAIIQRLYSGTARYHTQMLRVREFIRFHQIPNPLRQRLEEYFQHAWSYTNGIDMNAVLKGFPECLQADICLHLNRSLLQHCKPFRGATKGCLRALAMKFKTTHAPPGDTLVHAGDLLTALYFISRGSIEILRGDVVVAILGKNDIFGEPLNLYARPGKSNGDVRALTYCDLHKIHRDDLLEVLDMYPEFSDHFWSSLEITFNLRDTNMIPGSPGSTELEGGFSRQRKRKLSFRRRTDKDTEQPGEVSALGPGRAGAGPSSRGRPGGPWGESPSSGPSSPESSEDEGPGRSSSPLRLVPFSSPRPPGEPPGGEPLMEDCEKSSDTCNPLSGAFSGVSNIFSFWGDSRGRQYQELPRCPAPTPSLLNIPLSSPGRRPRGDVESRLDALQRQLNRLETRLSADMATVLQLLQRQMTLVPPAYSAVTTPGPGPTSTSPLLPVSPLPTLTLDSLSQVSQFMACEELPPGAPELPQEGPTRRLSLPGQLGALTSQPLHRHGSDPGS

| Structure (SMILES) | hERG current change (%, negative = inhibition) at 10uM [%] |
| --- | --- |
| COc1ccc(Nc2nnc(Cc3ccccc3)c(=O)[nH]2)c(OC)c1 | 3.85 |
| O=C(CCN1C(=O)[C@@H]2Cc3ccccc3CN2C1=O)Nc1cccc(F)c1 | -13.8 |
| CC(=O)Nc1ccc(C(=O)NCCc2ccccc2)cc1 | 12.9 |
| Cl.O=C(COc1ccc(Br)cc1)OCCN1CCCCC1 | 11.8 |
| COc1cccc(CNC(=O)Cc2ccc(Br)cc2)c1 | 5.59 |
| COCCn1c(SC(C)C(=O)Nc2ccc(Cl)cn2)nnc1-c1ccncc1 (stereo not drawn) | 4.13 |
| COc1cc(C(=O)N(C)CCOc2ccc(C)cc2)ccc1OC1CCN(C(C)=O)CC1 | 8.41 |
| Cc1ccc(-c2nn(-c3ccc(F)cc3)cc2C(=O)NC2CCC(O)CC2)cc1 (stereo not drawn) | 14.4 |
| Cc1ccc(S(=O)(=O)Nc2ccnc3ccccc23)cc1 | -4.28 |
| COC(=O)c1cn(NC(=O)c2ccc([N+](=O)[O-])cc2Cl)c(=O)c2ccccc12 | -5.68 |
| COc1ccc2c(c1)[nH]c1c(N3CCN(Cc4ccc5c(c4)OCO5)CC3)ncnc12 | -74 |
| CC(=O)N1CCN(S(=O)(=O)c2cccc(C(=O)N(Cc3ccccc3)c3cccc(C)c3)c2)CC1 | -27.4 |
| CCCOc1ccc(S(=O)(=O)NCCN2CCOCC2)c2ccccc12 | -23.3 |
| Cc1ccc(C(=O)C2CCN(CC(=O)Nc3ccc(N(C)C)cc3)CC2)cc1 | -36.4 |
| Nc1ccccc1-c1nnc(-c2ccccc2N)n1N | 8.38 |
| COc1ccc(N2CCN(C(=O)c3ccccc3)CC2)c([N+](=O)[O-])c1 | -67.7 |
| c1ccc(OCCCCN2CCCCC2)cc1 | 1.35 |
| COc1ccc(N2CCN(CC(O)COCCOc3ccc(Br)cc3)CC2)cc1.Cl (stereo not drawn) | -69.1 |
| CC(=O)Nc1cc(C(=O)NCCN2CCN(Cc3ccccc3)CC2)ccc1Sc1ccc(C)cc1 | -63.6 |

| Structure (SMILES) | hERG current change (%, negative = inhibition) at 10uM [%] |
| --- | --- |
| Cc1ccc(CNC(=O)Cn2cccc2C(=O)c2ccccc2C)cc1 | -7.1 |
| Oc1ccc(CNCC2COc3ccccc3O2)cc1 (stereo not drawn) | 4.89 |
| O=C(/C=C/c1ccc(Cl)cc1Cl)N1CCN(c2ccc([N+](=O)[O-])c(N3CCOCC3)c2)CC1 | -34.5 |
| COc1cc(C)ccc1OCCOCCOc1ccc([N+](=O)[O-])cc1 | -54.8 |
| OC(COc1ccccc1)CN1CCOCC1 (stereo not drawn) | 9.83 |
| COc1ccc(C(=O)NCc2nnc(SCCOc3ccccc3)n2C)cc1 | -15.5 |
| CCn1cnc2cc(NCc3cccs3)ccc21 | -15.9 |
| Cc1ccc(NC(=S)N(CCCN2CCCC2)Cc2cccn2Cc2ccc(Cl)cc2)cc1C | 4.72 |
| COc1ccc(-c2cc(C)no2)cc1S(=O)(=O)N1CCCCC1 | 2.3 |
| CCOC(=O)c1ccc(-n2ccnc2)c(NC(=O)c2ccc(Cl)cc2)c1 | -66.2 |
| CN(CCC1CCOCC1)Cc1cn[nH]c1-c1ccc(-c2ccccc2)cc1 | -62.6 |
| CC(C)c1cccc(OCCN2CCCC2)c1 | 5.18 |
| O=[N+]([O-])c1cc([N+](=O)[O-])c(Oc2c(F)ccc(F)c2F)cc1NN1CCCCC1 | 19.8 |
| C=C(C)COc1ccc(-c2[nH]ncc2Oc2ccccc2OC)c(O)c1 | -55.2 |
| CN(C)N1C(N)=C(C#N)C(c2cccnc2)C2=C1CCCC2=O (stereo not drawn) | -9.73 |
| O=C(NCc1ccccc1)C(=O)NCC1OCCN1S(=O)(=O)c1ccc2c(c1)OCCO2 (stereo not drawn) | -3.14 |
| Cc1ccc2occ(/C=N/NC(=O)[C@@H](N)Cc3ccccc3)c(=O)c2c1.Cl | -22.5 |
| CCOC(=O)c1c(NC(=O)COC(=O)c2ccc([N+](=O)[O-])cc2)sc(C(=O)N(C)C)c1C | -8.65 |
| CCN1CCC2(CC1)N=C(c1ccc(F)cc1)C(=S)N2C(=O)c1ccc(C(C)(C)C)cc1 | -10.8 |

| Structure (SMILES) | hERG current change (%, negative = inhibition) at 10uM [%] |
| --- | --- |
| CCCC(=O)Nc1ccc(C(=O)O)cc1NC(=O)CCC | 8.09 |
| O=C(C1CCCN(Cc2ccncc2)C1)N1CCc2ccccc2C1.O=C(O)C(=O)O (stereo not drawn) | -19.2 |
| COc1ccc(C)cc1NC(=O)C(NCC(O)c1ccccc1)c1ccccc1.O=C(O)C(=O)O (stereo not drawn) | -21.7 |
| Cn1nc(C(C)(C)C)cc1NC(=O)Nc1ccc(F)cc1F | 5.93 |
| C=CCc1c(C)nc(-c2ccccc2)nc1N/N=C(\C)c1ccc(N)cc1 | -0.357 |
| COc1cc(CN2CCC(Cc3ccccc3)CC2)cc([N+](=O)[O-])c1O | 0.943 |
| Cc1cccc(OCC(=O)Nc2ccc3c(c2)nc(CCN2CCC(C)CC2)n3C)c1 | -68.7 |
| COc1cccc(CNC(=O)CCC2CCCN(Cc3cc4ccccc4o3)C2)c1 (stereo not drawn) | -75.6 |
| COc1ccc(N2CCN(C(=O)C3(S(=O)(=O)c4ccc(C)cc4)CC3)CC2)cc1 | -53.7 |
| Cc1ccc(-n2c(O)c(C=NC3CCS(=O)(=O)C3)c3ccccc3c2=O)cc1 (stereo not drawn) | -3.54 |
| O=C(c1ccccc1)N(Cc1cccc(Br)c1)C1CCS(=O)(=O)C1 (stereo not drawn) | -7.59 |
| O=C(CCN1CCCC1)Nc1cccc(Br)c1 | -20.6 |
| Cc1ccc(NC(=O)CCn2cnc3cc(C)c(C)cc32)cc1 | -8.26 |
| N#Cc1cccc(NC(=O)CN2C(=O)NC(Cc3ccccc3)C2=O)c1 (stereo not drawn) | 2.91 |
| Clc1ccc(SCCOCCN2CCOCC2)cc1.O=C(O)C(=O)O | 1.54 |
| Cc1ccc(NC(=O)N(Cc2cccnc2)Cc2ccco2)cc1C | -27.2 |
| COc1ccccc1N1CCN(Cc2nc(-c3ccc(F)cc3)oc2C)CC1 | -65.9 |
| COc1ccc(C2c3c(oc4ccccc4c3=O)C(=O)N2CCCN2CCOCC2)cc1 (stereo not drawn) | -7.15 |
| CN1CCN(CCCN2c3ccccc3Sc3ccc(C(F)(F)F)cc32)CC1.Cl | -30.4 |
